The structures appear in SMILES notation. Unmarked numbers belong to inactive results.

The subject of this assay is Vero E6 infected with SARS-CoV-2. Description: inhibition of SARS-CoV-2 cytopathic effect; higher = more antiviral protection, active = above 15. As to conditions: 100 nM; 48 h.
As to `Cc1cnc(Nc2ccc(OCCN3CCCC3)cc2)nc1Nc1cccc(S(=O)(=O)NC(C)(C)C)c1` [fedratinib], the “inhibition of SARS-CoV-2 cytopathic effect” value (“inhibition” below) is -0.42%.

`CCC(=O)O[C@H]1[C@H](O[C@@H]2[C@@H](C)[C@H](O[C@H]3C[C@@](C)(OC)[C@@H](O)[C@H](C)O3)[C@@H](C)C(=O)O[C@H](CC)[C@@](C)(O)[C@H](O)[C@@H](C)C(=O)[C@H](C)C[C@@]2(C)O)O[C@H](C)C[C@@H]1N(C)C` [erythromycin-estolate]: the “inhibition” value is 2.51%.

With `O=c1c(O)c(-c2ccc(O)c(O)c2)oc2cc(O)ccc12` [fisetin], the “inhibition” value is 0.7%.

With `O=[N+]([O-])c1ccc(O)c([N+](=O)[O-])c1` [2,4-dinitrophenol], the “inhibition” value was 5.04%.

Turning to `N=C(N)NCc1cccc(I)c1` [iobenguane], the “inhibition” value is 1.79%.

As to `COc1cc2nccc(Oc3ccc(NC(=O)NC4CC4)c(Cl)c3)c2cc1C(N)=O` [lenvatinib], the “inhibition” value was -0.32%.

As for `CNC(=O)c1c(I)c(C(=O)NCC(=O)Nc2c(I)c(C(=O)O)c(I)c(C(=O)NCCO)c2I)c(I)c(N(C)C(C)=O)c1I` [ioxaglic-acid], the “inhibition” value is 1.47%.

`Oc1ccc(CC2NCCc3cc(O)c(O)cc32)cc1` (stereo unspecified) [higenamine]: the “inhibition” value is 1.77%.

With `CCOC(=O)C1=C(C)NC(=S)NC1c1cccc(O)c1` (stereo unspecified) [monastrol], the “inhibition” value was 1.51%.

With `O=C/C=C/c1ccccc1` [cinnamaldehyde], the “inhibition” value is 1.04%.

On to `O=C(O)C(=O)CBr` [3-bromopyruvate], for which the “inhibition” value was 4.96%.

The values are drawn from the supplement of paper PMC13380429.
